Reference: PubChem BioAssay
Active and inactive are the calls of the source.

Experiments:
[1] = small molecules captured by biotinylated probe aFSTL3 – biochemical, small-molecule microarray, fluorescence 635/667, stem cell growth factor project, primary screen (AID 1064); conditions: higher = more signal;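 note: measures binding of the biotinylated anti-FSTL3 antibody to printed compounds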
[2] = binders from COS7 lysate, DM2A8 probe, primary screen, torsin A project, cell lysate, small-molecule microarray, fluorescence 635/667 (AID 1065); conditions: higher = more signal, COS7 lysate expressing mutant human TOR1A
[3] = small molecules captured by biotinylated probe aFGF2 – biochemical, small-molecule microarray, fluorescence 635/667, stem cell growth factor project, primary screen (AID 1067); conditions: higher = more signal;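 note: measures binding of biotinylated aFGF2 protein to printed compounds on slides; z-score merges feature fluorescence and signal-to-noise across triplicate slides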
[4] = small molecules captured by biotinylated probe aFGF10 – biochemical, small-molecule microarray, fluorescence 635/667, stem cell growth factor project, primary screen (AID 1071); conditions: higher = more signal;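 note: score merges 667 nm spot intensity and signal to noise from triplicate slides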
[5] = target: Neurogenic locus notch homolog protein 2 (Homo sapiens) (UniProt Q04721); assay: small molecules binding Notch2 protein – biochemical, small-molecule microarray, 635 nm fluorescence, stem cell growth factors, primary screen (AID 1073); conditions: higher = more signal
[6] = target: Pro-neuregulin-1, membrane-bound isoform (Homo sapiens) (UniProt Q02297); assay: small molecules binding neuregulin-1 protein – biochemical, small-molecule microarray, fluorescence 635/667, psychiatric disease protein project, primary screen (AID 1075); conditions: NRG1 binding, 635 nm fluorescence, higher = more signal;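 note: score combines 667 nm spot fluorescence with signal to noise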
[7] = system: Neuregulin-1 EGF-like domain; assay: small molecules binding NRG1 EGF domain – biochemical, small-molecule microarray, 635 nm fluorescence, primary screen (AID 1081); conditions: higher = more signal;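 note: binding of the protein to compounds printed on small-molecule microarray slides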
[8] = FRG1 expression reporter modulators in myotubes – cell-based, C2C12 myotubes, firefly/Renilla luciferase, luminescence, FRG1 inhibition for FSHD, primary screen (AID 1084); conditions: FRG1 promoter luciferase, higher = more signal, called active from +8 up or from −8 down
[9] = small molecules captured by biotinylated probe aFST – biochemical, small-molecule microarray, fluorescence 635/667, stem cell growth factor project, primary screen (AID 1086); conditions: higher = more signal;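 note: score merges 667 nm fluorescence with signal-to-noise of each printed compound spot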
[10] = binders of probe aHhip on microarray, primary screen, stem cell growth factor project, biochemical, small-molecule microarray, fluorescence 635/667 (AID 1087); conditions: higher = more signal;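 note: score merges spot fluorescence at 667nm with spot signal to noise ratio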
[11] = system: PRMT1 (protein arginine N-methyltransferase 1); assay: small molecules binding arginine methyltransferase PRMT1 – biochemical, small-molecule microarray, 635 nm fluorescence, primary screen (AID 1088); conditions: higher = more signal;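 note: binding of Prmt1 protein to compounds spotted on small-molecule microarray slides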
[12] = growth effects on S. cerevisiae YJM789 – YJM789 clinical isolate, OD600, 24 h, basal, primary screen (AID 1089); conditions: higher = more signal, called active from +8 up or from −8 down;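 note: growth of clinical yeast isolate S. cerevisiae YJM 789 seeded 1000 cells per well; test concentration not given here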
[13] = S. pombe growth modifiers, basal conditions – strain 972, OD600, 24 h, no modulator, primary screen (AID 1090);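 note: basal condition with compound alone and no growth modifier present; test concentration not given here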; conditions: S. pombe 972 growth, higher = more signal, called active from +8 up or from −8 down
[14] = budding yeast growth modifiers under rapamycin – strain BY4716, OD600, 96 h, primary screen (AID 1091); note: test concentration not given here; conditions: S. cerevisiae BY4716 + rapamycin, higher = more signal, called active from +8 up or from −8 down
[15] = target: Torsin-1A-interacting protein 2 (Homo sapiens) (UniProt Q8NFQ8); assay: small molecules binding lysate-expressed LULL1 – cell lysate, human LULL1 lysate, 635/667 nm fluorescence, primary screen (AID 1092); conditions: small-molecule microarray, hLULL1 lysate binding, 635 nm fluorescence; higher = more signal;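 note: probe is lysate of COS7 cells overexpressing human LULL1; score merges per-feature 667 nm fluorescence with signal-to-noise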
[16] = optical density change of DRC41 E. coli – strain DRC41, OD650, 24 h, E. coli filamentation project, primary screen (AID 1093);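 note: MC1000 strain lacking acrAB efflux and sulA so SOS filamentation is blocked; test concentration not given here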; conditions: E. coli DRC41 growth, higher = more signal, called active from +8 up or from −8 down
[17] = probe aLefty2 binding to arrayed compounds – biochemical, biotinylated probe, 635/667 nm fluorescence, primary screen (AID 1094); conditions: small-molecule microarray, higher = more signal;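 note: score merges spot fluorescence near 667 nm with spot signal-to-noise ratio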
[18] = system: Noggin (protein binding on small-molecule microarray); assay: small molecules binding Noggin protein – biochemical, 635/667 nm fluorescence, primary screen (AID 1095); conditions: 635 nm fluorescence, higher = more signal;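 note: score merges 667 nm feature fluorescence with signal to noise over triplicate slides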
[19] = target: Neurogenic locus notch homolog protein 3 (Homo sapiens) (UniProt Q9UM47); assay: small molecules binding NOTCH3 protein – biochemical, 635/667 nm fluorescence, primary screen (AID 1096); conditions: small-molecule microarray, 635 nm fluorescence, higher = more signal
[20] = probe aEGFR binding to arrayed compounds – biochemical, biotinylated probe, 635/667 nm fluorescence, primary screen (AID 1097); conditions: small-molecule microarray, higher = more signal;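 note: probe is a biotinylated anti-EGFR antibody binding compounds printed on slides; score combines fluorescence near 667 nm and signal to noise of each spot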

Torsin-1A-interacting protein 2 (Homo sapiens), sequence (Q8NFQ8 whole entry, looked up): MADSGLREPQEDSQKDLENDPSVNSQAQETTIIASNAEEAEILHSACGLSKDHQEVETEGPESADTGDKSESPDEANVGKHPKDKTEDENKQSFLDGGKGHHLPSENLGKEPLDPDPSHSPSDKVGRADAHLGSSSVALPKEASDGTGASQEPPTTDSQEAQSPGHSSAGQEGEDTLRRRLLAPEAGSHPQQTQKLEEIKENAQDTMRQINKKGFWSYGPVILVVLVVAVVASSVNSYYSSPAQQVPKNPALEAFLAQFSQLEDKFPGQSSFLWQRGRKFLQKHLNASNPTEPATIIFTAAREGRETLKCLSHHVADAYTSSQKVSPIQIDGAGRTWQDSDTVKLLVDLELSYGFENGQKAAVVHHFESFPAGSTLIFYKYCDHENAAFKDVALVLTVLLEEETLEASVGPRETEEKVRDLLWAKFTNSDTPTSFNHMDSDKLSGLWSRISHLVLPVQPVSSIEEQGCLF
Neurogenic locus notch homolog protein 2 (Homo sapiens), sequence (Q04721 whole entry, looked up, canonical isoform): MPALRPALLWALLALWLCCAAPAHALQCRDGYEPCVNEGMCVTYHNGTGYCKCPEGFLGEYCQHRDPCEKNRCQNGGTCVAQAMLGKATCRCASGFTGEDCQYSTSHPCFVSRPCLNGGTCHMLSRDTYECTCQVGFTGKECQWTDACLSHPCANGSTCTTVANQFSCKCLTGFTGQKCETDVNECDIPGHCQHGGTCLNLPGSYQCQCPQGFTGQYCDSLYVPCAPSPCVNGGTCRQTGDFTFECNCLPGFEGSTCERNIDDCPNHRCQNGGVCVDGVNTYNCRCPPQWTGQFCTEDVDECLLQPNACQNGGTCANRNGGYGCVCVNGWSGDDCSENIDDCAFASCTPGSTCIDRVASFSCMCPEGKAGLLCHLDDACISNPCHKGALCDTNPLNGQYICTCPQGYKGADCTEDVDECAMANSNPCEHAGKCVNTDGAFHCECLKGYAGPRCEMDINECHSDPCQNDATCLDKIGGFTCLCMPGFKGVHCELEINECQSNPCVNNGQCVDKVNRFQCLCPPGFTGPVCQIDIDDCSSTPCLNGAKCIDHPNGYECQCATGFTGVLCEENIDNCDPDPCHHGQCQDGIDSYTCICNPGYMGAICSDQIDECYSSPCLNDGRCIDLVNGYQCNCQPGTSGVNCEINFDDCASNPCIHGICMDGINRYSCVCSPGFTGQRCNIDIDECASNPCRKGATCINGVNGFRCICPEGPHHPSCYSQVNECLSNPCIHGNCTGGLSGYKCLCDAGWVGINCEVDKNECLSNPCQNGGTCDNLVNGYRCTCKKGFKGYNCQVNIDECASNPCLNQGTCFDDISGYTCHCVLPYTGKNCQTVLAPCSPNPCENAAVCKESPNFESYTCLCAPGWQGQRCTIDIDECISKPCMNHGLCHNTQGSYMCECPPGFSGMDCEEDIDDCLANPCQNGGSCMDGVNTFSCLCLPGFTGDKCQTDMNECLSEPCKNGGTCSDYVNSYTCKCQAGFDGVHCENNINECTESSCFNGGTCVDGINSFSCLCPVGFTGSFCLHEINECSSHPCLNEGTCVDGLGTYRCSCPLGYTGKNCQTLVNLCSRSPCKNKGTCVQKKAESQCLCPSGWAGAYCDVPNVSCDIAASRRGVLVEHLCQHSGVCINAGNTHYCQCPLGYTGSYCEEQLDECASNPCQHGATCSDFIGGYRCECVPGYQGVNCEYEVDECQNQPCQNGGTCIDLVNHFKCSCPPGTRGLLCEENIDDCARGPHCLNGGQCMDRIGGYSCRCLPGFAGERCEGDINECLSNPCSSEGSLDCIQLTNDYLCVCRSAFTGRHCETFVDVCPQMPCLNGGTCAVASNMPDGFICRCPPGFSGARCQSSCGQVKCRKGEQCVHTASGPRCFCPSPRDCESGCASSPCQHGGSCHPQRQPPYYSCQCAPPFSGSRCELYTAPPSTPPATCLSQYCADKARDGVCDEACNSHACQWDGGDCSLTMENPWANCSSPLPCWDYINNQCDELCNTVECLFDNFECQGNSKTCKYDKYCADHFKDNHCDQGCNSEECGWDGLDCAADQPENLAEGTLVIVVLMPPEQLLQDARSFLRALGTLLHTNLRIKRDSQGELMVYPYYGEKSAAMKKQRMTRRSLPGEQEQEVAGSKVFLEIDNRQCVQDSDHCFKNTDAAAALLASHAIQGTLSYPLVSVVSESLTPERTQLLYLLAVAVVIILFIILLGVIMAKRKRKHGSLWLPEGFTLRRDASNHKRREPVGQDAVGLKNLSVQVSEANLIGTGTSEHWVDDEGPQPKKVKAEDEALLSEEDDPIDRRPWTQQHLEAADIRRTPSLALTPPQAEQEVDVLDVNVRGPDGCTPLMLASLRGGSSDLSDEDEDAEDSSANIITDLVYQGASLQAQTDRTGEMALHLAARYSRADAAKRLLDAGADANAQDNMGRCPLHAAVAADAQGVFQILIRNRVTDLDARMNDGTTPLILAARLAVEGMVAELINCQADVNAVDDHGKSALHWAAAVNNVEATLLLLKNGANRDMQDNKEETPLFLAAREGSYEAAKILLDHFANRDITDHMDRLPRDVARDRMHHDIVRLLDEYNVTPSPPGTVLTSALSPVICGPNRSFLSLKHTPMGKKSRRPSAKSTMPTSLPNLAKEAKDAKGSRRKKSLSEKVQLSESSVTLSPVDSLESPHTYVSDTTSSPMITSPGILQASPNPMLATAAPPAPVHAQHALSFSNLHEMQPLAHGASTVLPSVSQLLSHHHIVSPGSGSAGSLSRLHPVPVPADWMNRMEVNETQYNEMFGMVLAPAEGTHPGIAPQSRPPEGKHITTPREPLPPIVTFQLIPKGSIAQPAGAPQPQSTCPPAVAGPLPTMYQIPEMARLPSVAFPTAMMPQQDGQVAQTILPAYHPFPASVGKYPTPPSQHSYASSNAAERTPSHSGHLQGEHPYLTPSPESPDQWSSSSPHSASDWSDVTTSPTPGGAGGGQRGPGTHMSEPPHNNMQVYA
Pro-neuregulin-1, membrane-bound isoform (Homo sapiens), sequence (Q02297 whole entry, looked up, the tested form may be a part, canonical isoform): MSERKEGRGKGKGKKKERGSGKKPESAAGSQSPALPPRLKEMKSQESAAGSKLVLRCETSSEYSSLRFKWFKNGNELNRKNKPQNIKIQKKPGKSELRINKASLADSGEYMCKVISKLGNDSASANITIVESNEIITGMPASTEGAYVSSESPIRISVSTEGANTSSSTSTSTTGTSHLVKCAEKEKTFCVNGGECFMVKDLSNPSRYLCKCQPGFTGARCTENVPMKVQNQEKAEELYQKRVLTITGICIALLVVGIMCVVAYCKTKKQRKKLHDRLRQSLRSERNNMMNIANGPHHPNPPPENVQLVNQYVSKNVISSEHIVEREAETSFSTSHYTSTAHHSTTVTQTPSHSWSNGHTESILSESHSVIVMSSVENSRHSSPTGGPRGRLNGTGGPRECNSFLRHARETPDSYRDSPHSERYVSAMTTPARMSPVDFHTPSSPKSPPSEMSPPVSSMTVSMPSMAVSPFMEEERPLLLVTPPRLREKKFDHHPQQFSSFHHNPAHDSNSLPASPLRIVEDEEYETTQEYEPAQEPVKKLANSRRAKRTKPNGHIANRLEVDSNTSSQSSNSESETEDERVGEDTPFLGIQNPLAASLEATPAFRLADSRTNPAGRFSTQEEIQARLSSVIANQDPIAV

## C=CCC(OC(C)=O)[C@@H]1[C@@H](N(Cc2ccc(-c3ccccc3)cc2)C(=O)Cc2ccc(F)cc2)c2cc(OCCCO)ccc2N1C(=O)c1ccc2ccccc2c1 (stereo not given in full)
[1]
  composite z-score: -0.313
[2]
  composite z-score: 0.273
[3]
  composite z-score: -0.0222
[4]
  composite z-score: -0.0326
[5]
  composite z-score: 0.166
[6]
  composite z-score: -0.158
[7]
  composite z-score: -0.31
[8]
  z-score: 0.375 (inactive)
[9]
  composite z-score: 0.0263
[10]
  composite z-score: -0.226
[11]
  composite z-score: 0.688
[12]
  z-score: 0.245 (inactive)
[13]
  z-score: 0.135 (inactive)
[14]
  z-score: 0.14 (inactive)
[15]
  composite z-score: 0.437
[16]
  z-score: 0.0919 (inactive)
[17]
  composite z-score: 0.0002
[18]
  composite z-score: 0.289
[19]
  composite z-score: 0.147
[20]
  composite z-score: -0.109

## O=C1C2C=CC(C(O)C=Cc3ccc([N+](=O)[O-])cc3)N(Nc3ccccc3F)C2C(=O)N1c1ccccc1 (stereo not given)
[1]
  composite z-score: 0.133
[2]
  composite z-score: 0.537
[3]
  composite z-score: 0.0135
[4]
  composite z-score: 1.03
[5]
  composite z-score: 1.51
[6]
  composite z-score: 1.39
[7]
  composite z-score: 1.16
[8]
  z-score: 0.477 (inactive)
[9]
  composite z-score: 1.11
[10]
  composite z-score: 0.0274
[11]
  composite z-score: 1.57
[12]
  z-score: 0.612 (inactive)
[13]
  z-score: 2.1 (inactive)
[14]
  z-score: 1.47 (inactive)
[15]
  composite z-score: 3.1
[16]
  z-score: -1.04 (inactive)
[17]
  composite z-score: 0.0511
[18]
  composite z-score: 0.0689
[19]
  composite z-score: 0.994
[20]
  composite z-score: 0.293

## COc1ccc([Si](C)(C)[C@@H]2[C@@H](CC(=O)N3CCC[C@H]3CO)O[C@]3(C(=O)N(Cc4cccc(I)c4)c4ccccc43)[C@H]2C)cc1
[1]
  composite z-score: 0.07
[2]
  composite z-score: 1.29
[3]
  composite z-score: -0.137
[4]
  composite z-score: 0.192
[5]
  composite z-score: 1.08
[6]
  composite z-score: 0.916
[7]
  composite z-score: 1.17
[8]
  z-score: -1.06 (inactive)
[9]
  composite z-score: 0.453
[10]
  composite z-score: -0.0994
[11]
  composite z-score: 1.53
[12]
  z-score: -1.23 (inactive)
[13]
  z-score: 0.0115 (inactive)
[14]
  z-score: 1.14 (inactive)
[15]
  composite z-score: 0.175
[16]
  z-score: 0.25 (inactive)
[17]
  composite z-score: 0.0678
[18]
  composite z-score: 1.62
[19]
  composite z-score: 1.08
[20]
  composite z-score: 0.0807

## CO[C@H]1O[C@H](CO)[C@@H](OC(=O)Nc2ccc(Oc3ccccc3)cc2)[C@H](OC(=O)Nc2ccc3c(c2)OCO3)[C@@H]1OC(=O)Nc1ccc2c(c1)OCO2
[1]
  composite z-score: 0.154
[2]
  composite z-score: 0.333
[3]
  composite z-score: -0.0493
[4]
  composite z-score: 1.22
[5]
  composite z-score: 1.55
[6]
  composite z-score: 0.516
[7]
  composite z-score: 1.09
[8]
  z-score: -0.0746 (inactive)
[9]
  composite z-score: 0.8
[10]
  composite z-score: 0.28
[11]
  composite z-score: 1.53
[12]
  z-score: 2.21 (inactive)
[13]
  z-score: 1.22 (inactive)
[14]
  z-score: 8.57 (active)
[15]
  composite z-score: 3.04
[16]
  z-score: 1.36 (inactive)
[17]
  composite z-score: 0.237
[18]
  composite z-score: 0.866
[19]
  composite z-score: 1.07
[20]
  composite z-score: 0.367

## CCCCN1CC=CC23O[C@@H]4C=CCOC(=O)[C@@H]4[C@H]2C(=O)N(CCCCCCO)[C@@H]3C1=O (stereo not given in full)
[1]
  composite z-score: 1.22
[2]
  composite z-score: -0.64
[3]
  composite z-score: -0.141
[4]
  composite z-score: -1.34
[5]
  composite z-score: -1.86
[6]
  composite z-score: 1.01
[7]
  composite z-score: 1.3
[8]
  z-score: -0.0048 (inactive)
[9]
  composite z-score: -0.581
[10]
  composite z-score: -0.134
[11]
  composite z-score: -0.598
[12]
  z-score: -0.992 (inactive)
[13]
  z-score: -0.053 (inactive)
[14]
  z-score: -0.362 (inactive)
[15]
  composite z-score: 1.57
[16]
  z-score: -0.44 (inactive)
[17]
  composite z-score: -0.0665
[18]
  composite z-score: -1.84
[19]
  composite z-score: -0.61
[20]
  composite z-score: -0.244

## CCCCCN1CC=CC23O[C@@H]4C=CCOC(=O)[C@@H]4[C@H]2C(=O)N(C(C)CO)[C@@H]3C1=O (stereo not given in full)
[1]
  composite z-score: 0.484
[2]
  composite z-score: 1.52
[3]
  composite z-score: -0.195
[4]
  composite z-score: -0.109
[5]
  composite z-score: -0.825
[6]
  composite z-score: 0.913
[7]
  composite z-score: 1.49
[8]
  z-score: -0.02 (inactive)
[9]
  composite z-score: -0.637
[10]
  composite z-score: -0.399
[11]
  composite z-score: -0.508
[12]
  z-score: -0.076 (inactive)
[13]
  z-score: -0.226 (inactive)
[14]
  z-score: 0.0795 (inactive)
[15]
  composite z-score: -0.952
[16]
  z-score: 0.266 (inactive)
[17]
  composite z-score: -0.174
[18]
  composite z-score: -1
[19]
  composite z-score: -0.553
[20]
  composite z-score: -0.296

## CN1CCC(CCCO)=CC1c1cccs1 (stereo not given)
[1]
  composite z-score: -0.017
[2]
  composite z-score: 0.0383
[3]
  composite z-score: -0.159
[4]
  composite z-score: -0.959
[5]
  composite z-score: -1.01
[6]
  composite z-score: 0.968
[7]
  composite z-score: 0.72
[8]
  z-score: 0.159 (inactive)
[9]
  composite z-score: -0.142
[10]
  composite z-score: -0.0491
[11]
  composite z-score: -0.0029
[12]
  z-score: -1.69 (inactive)
[13]
  z-score: -0.327 (inactive)
[14]
  z-score: -0.489 (inactive)
[15]
  composite z-score: -0.93
[16]
  z-score: 0.345 (inactive)
[17]
  composite z-score: -0.166
[18]
  composite z-score: 0.0615
[19]
  composite z-score: 0.0121
[20]
  composite z-score: -0.108

## O=C1O[C@H](c2ccccc2)[C@H](c2ccccc2)N2[C@H]1[C@@H](C(=O)NC[C@H](O)c1ccccc1)[C@]1(C(=O)Nc3ccc(C#CC4=CCCCC4)cc31)[C@H]2c1ccccc1OCCO
[1]
  composite z-score: 0.185
[2]
  composite z-score: 0.463
[3]
  composite z-score: 0.0637
[4]
  composite z-score: 0.496
[5]
  composite z-score: 0.908
[6]
  composite z-score: 0.298
[7]
  composite z-score: 1.07
[8]
  z-score: -0.341 (inactive)
[9]
  composite z-score: 0.599
[10]
  composite z-score: -0.0645
[11]
  composite z-score: 1.43
[12]
  z-score: 2.2 (inactive)
[13]
  z-score: -0.874 (inactive)
[14]
  z-score: 2.64 (inactive)
[15]
  composite z-score: 1.64
[16]
  z-score: -0.0991 (inactive)
[17]
  composite z-score: 0.107
[18]
  composite z-score: 0.545
[19]
  composite z-score: 0.786
[20]
  composite z-score: 0.032

## CCOc1cc(C(O)C2C=CC3C(=O)N(c4ccccc4)C(=O)C3N2Nc2ccc(C(C)C)cc2)ccc1O (stereo not given)
[1]
  composite z-score: 0.0696
[2]
  composite z-score: 0.201
[3]
  composite z-score: -0.0254
[4]
  composite z-score: 0.707
[5]
  composite z-score: 1.52
[6]
  composite z-score: 1.36
[7]
  composite z-score: 1.31
[8]
  z-score: 0.698 (inactive)
[9]
  composite z-score: 1.17
[10]
  composite z-score: -0.0237
[11]
  composite z-score: 1.55
[12]
  z-score: 0.471 (inactive)
[13]
  z-score: -1.28 (inactive)
[14]
  z-score: 0.597 (inactive)
[15]
  composite z-score: 3.42
[16]
  z-score: -1.14 (inactive)
[17]
  composite z-score: 0.0261
[18]
  composite z-score: 0.107
[19]
  composite z-score: 1.1
[20]
  composite z-score: -0.0581

## COc1ccc([Si](C)(C)[C@@H]2[C@@H](CCO)O[C@]3(C(=O)N(Cc4cccc(N5CCOC5=O)c4)c4ccccc43)[C@H]2C)cc1
[1]
  composite z-score: 0.0806
[2]
  composite z-score: 0.229
[3]
  composite z-score: -0.0704
[4]
  composite z-score: 0.289
[5]
  composite z-score: 1.03
[6]
  composite z-score: 0.775
[7]
  composite z-score: 0.953
[8]
  z-score: -1.65 (inactive)
[9]
  composite z-score: 0.0855
[10]
  composite z-score: -0.156
[11]
  composite z-score: 1.42
[12]
  z-score: 4.03 (inactive)
[13]
  z-score: 0.643 (inactive)
[14]
  z-score: 37.8 (active)
[15]
  composite z-score: 0.97
[16]
  z-score: 0.516 (inactive)
[17]
  composite z-score: -0.0357
[18]
  composite z-score: 0.825
[19]
  composite z-score: 0.797
[20]
  composite z-score: -0.0564
